Screens as filed in PubChem BioAssay.
GSIS activator = GLuc luminescence reporter in INS-1E cells, primary screen for activators of glucose-dependent secretion of insulin; INS-1E GLuc reporter insulin secretion, 2-3 h; hit rate 0.61% among 370,000; activation, % at 16.6 µM;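 active means lowest replicate activation of at least 40%, so every replicate reaches that level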;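 further: 0% = median of neutral control wells and 100% = median of IBMX positive control wells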
EWS-Fli inh = inhibitors of EWS/Fli oncoprotein transcriptional activity. A673 NR0B1-luciferase reporter, viability-normalised. inhibition, % at 12.6 µM. hit rate 0.67% among 350,000. AID 651661;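 active means mean inhibition of at least 50% after viability correction, with every replicate also passing that limit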;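 further: firefly luciferase signal divided by Alamar Blue viability fluorescence both relative to DMSO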
miR122 inh = blocks miR-122 activity in Huh7 sensor cells; Huh7 miR-122 Renilla luciferase sensor, 48 h; neutral wells = 0, positive control = 100; activation (reporter increase), % at 12.5 µM; hit rate 0.3% among 340,000;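 active means mean replicate activation score at least 90 and every replicate individually at or above 90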;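 further: higher luciferase means less miR-122 activity so hits act as miR-122 inhibitors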
Env fusion inh = blocks HIV Env-driven cell-cell fusion | HeLa-JRFL Env/CEM21 cell fusion, luciferase | inhibition, % at 12.3 µM | hit rate 1.1% among 360,000 | AID 651610;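 active means mean replicate inhibition score of at least 50 and every replicate individually at or above 50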;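 further: 0% = plate neutral controls and 100% = maraviroc near 300 nM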
Statin myotox sup = suppression of simvastatin myotoxicity; C2C12 myotubes + simvastatin, ATP luminescence, 48 h; scaled: DMSO 0, geranylgeraniol control 100; rescue of ATP level, % at 7.49 µM; hit rate 0.78% among 330,000; AID 602340;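 active means mean ATP rescue above about 67%, or every replicate alone reaching that limit, limit read from the data, passing the limit was not always enough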;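 further: myotubes were challenged with 10 µM simvastatin during compound exposure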
PAX8 reporter = lowers PAX8-driven luciferase in RMG-I cells; inhibition, % at 12.6 µM; RMG-I TPO-luciferase reporter, SteadyGlo, 24 h; hit rate 1.2% among 360,000;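 active means mean replicate inhibition at least 60% with every replicate also reaching 60%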;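 further: luciferase light reporting Pax8 driven TPO promoter activity; plate controls were median of neutral control wells for no effect and mitoxantrone controls for full effect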
DNA binding = small molecule DNA binding by fluorescence polarization; shares compounds with EWS-Fli inh; salmon sperm DNA acridine orange fluorescence polarization; AC35, µM (highest dose often 68 µM), inactives show at the top dose activity change, negative = DNA binding; hit rate 2% among 640; AID 720586;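 active means fitted curve reaches a 35% signal fall AC35 below twice the sample's top valid tested dose, actives reach about 48 µM in these data; inactive means the rest, including activity in the rising direction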;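 further: lower polarization ratio signals compound binding to DNA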
The depositor's hits bear a star; i = inactive; ? = inconclusive; nt = no result shown; [ ] = another dose, or the depositor's remark. A selection: hits, their analogues and other compounds. The true share with any hit is near 3.1%.

SMILES | GSIS activator | EWS-Fli inh | miR122 inh | Env fusion inh | Statin myotox sup | PAX8 reporter | DNA binding
COc1ccc(C(=O)COC(=O)CCS(=O)(=O)c2ccc(C)cc2)c(OC)c1 | 8.5 | 0.2 | nt | nt | nt | 4.0 | nt
CCOc1ccc(-c2cc(CCCC(=O)N3CCN(c4ccc(OC)cc4)CC3)no2)cc1 | -12.9 | 60.0* | nt | 20.9 | -2.3 | -8.9 | -7.9%
CCOc1ccc2[nH]c(C(=O)N/N=C/c3ccc(OC)cc3)cc2c1 | 5.9 | ? | nt | -245.0 | -111.1 | 14.7 | nt
O=C1NC(=O)C(CC(=O)N(Cc2cccs2)C2(C(=O)NC3CCCC3)CCCCC2)N1 (stereo not drawn) | -12.7 | nt | nt | nt | nt | nt | nt
COc1ccccc1N(/N=C1\Sc2ccccc2C1=O)C(C)=O | nt | 54.4* | nt | i | nt | -114.0 | -11.8%
O=C1CCN(c2ncccc2[N+](=O)[O-])CC1 | 15.9 | -3.8 | nt | -6.0 | nt | -5.3 | nt
CCCNC(=O)c1cc2c(c(-c3cccc(-c4cccc(F)c4)c3)n1)[C@@H](CCO)N([S@](=O)C(C)(C)C)C2 | 9.0 | -6.1 | nt | -5.4[16.7 µM] | -19.3 | 12.6 | nt
